Compound activity: PubChem BioAssay, National Center for Advancing Translational Sciences (NCATS)
Pf growth 48h: Primary qHTS for delayed death inhibitors of the malarial parasite plastid, 48 hour incubation; P. falciparum luciferase growth in erythrocytes, 48 h; AID 504832, 2011; Potency, µM (top dose mostly 28.7 µM), for inactives: top-dose activity change, negative = inhibition, most hits filed as inhibitors; 310,000 compounds, 5.9% hits; note: potency is the fitted concentration of half-maximal effect; % is set by controls: 0 for no effect and ±100 for the full control effect
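A one-generation exposure of luciferase-tagged malaria parasites in RPMI 1640/Albumax erythrocyte culture, 37 C and 5% CO2. Inhibition is inferred from decreased luminescence after adding detection reagent.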
AMA1 RON2 block: qHTS for Inhibitors of AMA1-RON; Towards Development of Antimalarial Drug Lead: Primary Screen; AlphaScreen AMA1-biotinylated RON2 peptide binding; Potency, µM (highest dose often 58.2 µM), for the others: at the top dose activity change, negative = inhibition, actives largely listed as inhibitors; AID 720542, 2013; 360,000 compounds, 0.2% hits;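 note: potency is the fitted concentration of half-maximal effect; 0% = vehicle wells and -100% = peptide control; nearly all actives have a fitted effect of over 45% in size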
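AMA1 (3D7) with his tag at 25 nM final met compounds first, then biotinylated RON2 peptide at 25 nM; detection used donor plus acceptor beads, 10 µg/mL apiece, read by AlphaScreen after 30 min at room temperature.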
Shiga inhibitor: A qHTS for Small Molecule Inhibitors of Shiga Toxin | inhibition, % at 38.7 µM | 290,000 compounds, 9.2% hits | Vero cells, Shiga toxin protein synthesis inhibition reporter; in the data active = inhibition mostly above about 28%, no sharp cut-off; inactive = mostly below about 43%; note: 0% is about no effect
Pf growth 96h: Primary qHTS for delayed death inhibitors of the malarial parasite plastid, 96 hour incubation. Potency, µM (series often up to 28.7 µM), without a hit: at the top dose activity change, negative = inhibition, hits mostly inhibitors. P. falciparum luciferase reporter growth, 96 h. 320,000 compounds, 6.9% hits; note: potency is the fitted concentration of half-maximal effect; % is set by controls: 0 for no effect and ±100 for the full control effect
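Two-generation exposure (96 h) targets delayed-death phenotype. Reporter parasites carrying integrated firefly luciferase, in red cells at 2% hematocrit and 0.05% parasitemia final, kept at 37 C, 5% CO2; luminescence loss indicates inhibition.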
CHX counter: Cycloheximide Counterscreen for Small Molecule Inhibitors of Shiga Toxin | AID 2314, 2010 | max response, % | cell reporter, cycloheximide protein synthesis inhibition counterscreen | 300,000 compounds, 12% hits; in the data active = max response mostly above about 13%, no sharp cut-off; inactive = mostly below about 14%; note: read at 38.3 µM for the half of the compounds with a filed dose; 0% is about no effect
SARS PLpro yeast: qHTS of Yeast-based Assay for SARS-CoV PLP; S. cerevisiae expressing SARS-CoV PLpro, growth rescue; Potency, µM (top dose mostly 32.9 µM), without a hit: at the top dose activity, positive = growth rescue, hits mostly activators; 330,000 compounds, 0.19% hits; AID 485353, 2010; calls by dose curve; note: potency is the fitted concentration of half-maximal effect; 0% is about no effect; nearly all actives have a fitted effect of over 55% in size
* = called active by the depositor; ? = inconclusive; nt = no result given; ! = not confirmed by another sample; [ ] = remark or other dose. This is a sample that favours compounds with a hit; in the whole collection about 19% have one here. Unless noted, calls come from the whole dose curve; as a rule, active = well fitted curve in the direction sought with a large enough effect; inconclusive = small, poorly fitted or top-dose-only effect, or another doubt; inactive = no such curve, though single readings can be large; an effect the other way counts as inactive or inconclusive.

SMILES	Pf growth 48h	AMA1 RON2 block	Shiga inhibitor	Pf growth 96h	CHX counter	SARS PLpro yeast
O=S1(=O)N=C(Nc2ccc(O)c(CN3CCCCC3)c2)c2ccccc21	1.5µM*	1%	-14	?	9	3%
CNC(=O)Oc1ccc2c(c1)[C@]1(C)CCN(C)C1N2C (stereo partly specified)	13µM*	-5%	nt	15µM*	nt	nt
COC(C)(C)CCCC(C)C/C=C/C(C)=C/C(=O)OC(C)C (stereo unspecified)	?	2%	nt	15µM*!	nt	-5%
CC1CCCC(C)N1C(=O)COc1ccc(F)cc1 (stereo unspecified)	10%	1%	12	?	26*	-1%
CCOC(=O)/C=C(C)/C=C/CC(C)CCCC(C)C (stereo unspecified)	0%	nt	nt	-104%	nt	nt
S=C(Nc1ccccc1Oc1ccccc1)Nc1cccc(Cl)c1Cl	-5%	37%	-6	?	-3	-2%
COc1ccc(/C=C2\SC(N3CCc4ccccc4C3)=NC2=O)cc1OC	8%	7%	2	0%	7	-44%
O=C(COC(=O)Cc1ccc(Cl)cc1)Nc1c(F)cccc1F	1%	24%	32	5%	-2	2%
Cc1cc(NC(=O)CCC(=O)N(c2ccccc2)C(C(=O)NC(C)(C)C)c2ccccc2Cl)no1 (stereo unspecified)	13µM*	-5%	12	-18%	2	1%
Cc1ccc(NC(=O)/C(CN(C)C)=N\O)cc1	121%	3%	62*	6%	27*	4%
CN(C)S(=O)(=O)c1ccc(NC(=O)Cn2c(-c3ccccc3)noc2=O)cc1	nt	32%	-7	4.7µM*	1	-4%
Cc1nnc(NC(=O)CSc2ccc(-c3ccccn3)nn2)s1	4%	nt	4	7%	7	0%
O=C(Nc1ccnn1C1CCN(Cc2ccccc2)CC1)C1CCCC1	?	-1%	26	-8%	-1	5%
CCOc1ccc(S(=O)(=O)N2CCCCC2)cc1NC(=O)Cc1ccc(OC)cc1	nt	-7%	nt	nt	nt	nt
CCC(C)(C)NC(=O)C(c1ccccc1Cl)N(C(=O)CCC(=O)Nc1cc(C)on1)c1ccc(NC(C)=O)cc1 (stereo unspecified)	-52%	5%	-1	-1%	4	2%
O=C1CC(c2ccccc2Cl)CC(O)=C1C=Nc1ccccc1 (stereo unspecified)	2%	9%	-2	-7%	2	-12%
CC(=O)Nc1cc(-c2ccc(F)cc2)cn2c(-c3ccc(S(C)(=O)=O)cc3)cnc12	nt	33%	nt	nt	nt	nt
O=C(Nc1cccc2cccnc12)c1ccc(Br)cc1	nt	nt	44	nt	31*	nt
COc1cccc(CNC(=O)CCC2CCCN(C3CCOCC3)C2)c1 (stereo unspecified)	96%	1%	-18	?	-1	-1%
C[C@H]1c2cccc(O)c2C(O)=C2C(=O)[C@]3(O)C(O)=C(C(N)=O)C(=O)[C@@H](N(C)C)C3[C@@H](O)C21 (stereo partly specified)	3.7µM*	-30%	nt	0.41µM*	nt	nt
COc1ccc2[nH]c3c(c2c1)CCN=C3C	9.3µM*	-24%	nt	?	nt	nt
O=C(Nc1cccc2cccnc12)c1ccc2c(c1)OCCO2	nt	8%	115*	40%	67*	-16%
Cc1cccnc1-n1c(CCN2C(=O)c3ccccc3C2=O)nc2ccccc2c1=O	?	18%	23	3.3µM*	4	11%
COc1ccc(CN2CCC(n3nccc3NC(=O)C3CCCC3)CC2)c(OC)c1	?	-20%	0	5%	1	2%
COCc1ccc(CN2CCCC(C(=O)Nc3ccc(-c4cscn4)cc3)C2)o1 (stereo unspecified)	?	-3%	10	30%	18	0%
CC(C)c1ccc(CN2C(=O)NC3(CCCCCC3)C2=O)cc1	-13%	1%	9	?	-1	1%
COc1ccccc1C(=O)Nc1ccnn1C1CCN(Cc2cn(C)c3ccccc23)CC1	?	-10%	-8	-17%	-8	-3%
CCCn1c(N)c(NCCN2CCOCC2)c(=O)n(CC(=O)NCc2ccccc2)c1=O	4%	26%	29	23%	7	0%
COc1ccc(OC)c(S(=O)(=O)Nc2cccnc2)c1	nt	-10%	-6	-1%	-1	1%
CCN(CC)S(=O)(=O)c1ccc2c(c1)N(CC(=O)Nc1cccnc1Cl)C(=O)CO2	-4%	-1%	-11	14%	-3	1%
